# Laboratory results published in the supplement of paper PMC3334620.
# In all, about 33,000 sequences were measured (“E-score (-0.5 to 0.5)”: median about -0.032, highest 2% from about 0.36 on). Many of the other results were omitted from the sample, so the highest values are more common in it than they were.
# Target: T1, Sko1 (UniProt Q02100)
# T1 sequence: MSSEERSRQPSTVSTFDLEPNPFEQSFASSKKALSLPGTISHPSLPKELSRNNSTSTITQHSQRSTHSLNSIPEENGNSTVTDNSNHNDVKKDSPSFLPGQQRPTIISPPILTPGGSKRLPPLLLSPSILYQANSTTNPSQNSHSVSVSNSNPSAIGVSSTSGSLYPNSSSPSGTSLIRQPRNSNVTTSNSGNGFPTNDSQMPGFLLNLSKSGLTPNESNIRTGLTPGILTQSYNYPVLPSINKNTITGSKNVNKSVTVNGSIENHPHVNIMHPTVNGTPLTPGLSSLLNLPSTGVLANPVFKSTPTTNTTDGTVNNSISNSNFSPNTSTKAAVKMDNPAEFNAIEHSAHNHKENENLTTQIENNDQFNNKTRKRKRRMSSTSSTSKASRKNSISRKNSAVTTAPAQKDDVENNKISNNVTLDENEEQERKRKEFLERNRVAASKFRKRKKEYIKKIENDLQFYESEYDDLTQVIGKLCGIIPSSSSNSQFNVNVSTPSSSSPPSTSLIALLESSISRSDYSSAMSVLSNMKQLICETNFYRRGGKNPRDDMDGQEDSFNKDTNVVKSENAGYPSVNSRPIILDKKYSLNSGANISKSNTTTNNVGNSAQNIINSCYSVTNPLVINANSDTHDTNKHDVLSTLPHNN
# Assay: PBM E-score (8-mer binding enrichment) (E-score (-0.5 to 0.5)); higher = stronger / more preferred TF binding
# Settings: protein concentration: 200 nM; construct: GST-full length
# Method: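 Universal 'all 10-mer' protein binding microarrays (Agilent AMADID 015681) probed with GST-tagged S. cerevisiae TFs (full-length or DBD) made by in vitro transcription/translation (PURExpress), about 100-200 nM. Bound TF was detected with fluorescent anti-GST. Each ungapped 8-mer (which stands for itself and its reverse complement) is scored by the PBM enrichment score (E-score), a modified Wilcoxon-Mann-Whitney statistic from -0.5 to +0.5, computed with the Universal PBM Analysis Suite. Scale: above 0.35 generally sequence-specific binding.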
row,Sequence,PBM E-score
1,CATTTTCC,0.122
2,TGCGTAAA,0.404
3,TAGTCCAA,-0.132
4,ATGAGCGA,0.102
5,CCCGCAAA,-0.0244
6,GGGCGCTA,-0.0254
7,AACGTCGA,0.281
8,AGATGACC,-0.0804
9,ACGATTAC,0.369
10,GTACCCCA,-0.19
11,AAGGTAGT,-0.172
12,AACGTACA,0.303
13,GCGGACGC,-0.0227
14,CATCGTCG,-0.16
15,ATGCTAAT,0.209
16,GACGTCGA,0.364
17,GAACGTGA,0.175
18,ACGTGTAG,0.367
19,AGCGGTTG,-0.0753
20,AGTCAGAA,-0.0299
21,AGGTATAG,-0.141
22,CGCTATGC,0.147
23,AACGTAGG,0.336
24,AGTACGCG,0.236
25,AAATGATG,0.373

row,Sequence,PBM E-score
1,CATGACGG,0.326
2,ATTCTTGC,0.0625
3,AGTGACGG,0.146
4,AAGACGCG,-0.115
5,TCTCGCAA,-0.114
6,TTCGTAAA,0.32
7,GACGTTGA,0.269
8,AAAGGTGA,-0.09
9,CAGGCTCC,-0.335
10,CAGGGAGG,-0.23
11,AACTCACA,0.0634
12,CGTATTAA,0.362
13,CCACGTCA,0.477
14,CCGTCAGG,-0.0861
15,CCACCTGA,-0.0745
16,ACGCTCAA,0.0466
17,GAGACGGA,-0.0605
18,ATTCCCGG,-0.0536
19,CCACTCGC,-0.25
20,AACGTCCT,0.0619
21,CTCCAGGA,-0.0718
22,AACCTTCT,-0.298
23,CCATCATA,0.0672
24,AAATATTA,0.295
25,CGCACTGA,0.0222

row,Sequence,PBM E-score
1,AATACGCG,0.287
2,AATACGCC,0.198
3,GTTCTTTA,0.175
4,TAAGCAGA,-0.00339
5,CCTACGGC,-0.34
6,CATACGAA,0.308
7,AGACGTAG,0.382
8,GACATCAC,0.382
9,TGACGCCA,0.453
10,ACCGTCAA,0.00527
11,CATTTACC,0.129
12,GCGTGTTA,0.114
13,GGGTCAGA,-0.219
14,GAGCGAGA,-0.0193
15,ATTTCGTA,0.372
16,GTTCGTCA,0.367
17,CCCCCCAC,-0.372
18,ATAATCTA,0.189
19,CCCGTACG,0.0984
20,CGTATACG,0.393
21,CGCACGCA,0.211
22,ACCACGAC,0.128
23,CATCATAC,0.377
24,CTCCAAGA,-0.189
25,ATTACGAC,0.396

row,Sequence,PBM E-score
1,CTTCCTTC,-0.284
2,GAACGTAA,0.428
3,AAGTAAGT,0.0641
4,ACTACGTC,0.433
5,CCGTGTTC,-0.0799
6,GAGACTGC,-0.054
7,ACGTGGAT,0.398
8,TAGAGAGA,-0.0704
9,CCGCAACA,0.165
10,GAGATGAC,0.254
11,TCCCGTAA,0.11
12,GAATGACA,0.249
13,GTCATTGA,0.416
14,ATGGGGCA,-0.185
15,AGCACGAA,0.169
16,GCTTGCTA,-0.191
17,ATACGTGC,0.406
18,CTCAGGAG,-0.159
19,CCTCATAG,0.1
20,TACGTAAA,0.484
21,AATACGAC,0.22
22,ACTACGCG,0.245
23,GGACCATA,-0.148
24,AGTCATCA,-0.103
25,ACGTCAAG,0.444

row,Sequence,PBM E-score
1,GCTCGTGA,-0.116
2,CCAGTGGG,-0.107
3,ACCACGTG,0.362
4,CCCTGATA,-0.149
5,ATGTATGA,0.288
6,AATCACGA,0.0581
7,GGACGACA,0.0412
8,GCGACGAC,-0.08
9,AGTAAGGC,-0.0198
10,GGCCCAAC,-0.146
11,ATACGCCC,-0.0909
12,CACGCAAG,0.3
13,ACGCGTAG,0.259
14,GTCATGAC,0.392
15,GTCGATCA,-0.0654
16,CCAAAACG,0.171
17,ACGAAGGG,0.129
18,GCCATCCC,-0.319
19,AATACGCT,0.186
20,CGTGCGGC,0.00261
21,ACGCCACA,0.234
22,ACTTCGGC,-0.00736
23,ACGCACGC,0.316
24,CGTGTGGC,0.152
25,CTACGTGA,0.404

row,Sequence,PBM E-score
1,ACGACGTG,0.365
2,ACGTGCAT,0.396
3,CGTCAACG,0.389
4,CGTAATGA,0.461
5,GACCAGCA,-0.185
6,TCGTAACA,0.275
7,AGCTAATG,0.114
8,AGGTAAGG,-0.0698
9,GTGAATGA,0.231
10,ACGCAGCC,0.0962
11,CATCCTGA,0.0812
12,CACTTGAC,0.186
13,ACGACGGG,0.0518
14,AAACGTGG,0.213
15,GTCATTAA,0.393
16,ACGGAGCA,-0.116
17,ACCTAACT,0.0945
18,TGCGTCCA,0.155
19,ACCGAGGC,-0.319
20,TGAAGACA,0.0964
21,TATTACCA,0.227
22,AACCACGC,0.111
23,AGTGACGA,0.419
24,ATTGCGAG,-0.0027
25,GGTGATGA,0.18

row,Sequence,PBM E-score
1,ACGTTAGG,0.244
2,ACTACGAG,0.162
3,CAGTCGTC,0.0351
4,AACTCTAT,-0.186
5,CAGGTAAC,-0.118
6,AACGTTCA,0.0648
7,ACACGTTC,0.214
8,AGTCAATC,0.017
9,CCACGTCC,0.109
10,AAGAGAAC,0.0447
11,TACGTTGA,0.38
12,GGTAGCCA,-0.238
13,ACGACTTG,-0.058
14,TTACGAAA,0.396
15,CCACACAG,-0.208
16,AACTGACA,0.183
17,AATCAAAC,0.229
18,ATGTCCAC,0.116
19,CATGACCG,0.0181
20,GGTAAGAC,-0.0543
21,ACGTATGG,0.441
22,ATAGCACG,-0.0293
